The record followed here is the supplement of paper PMC11219838.

Values without a mark were called inactive.

Conditions in all cases: 60 µM; 5 days; temperature: 20 °C
Test [1] concerns Meloidogyne hapla J2. Description: proportion of mobile M. hapla J2 relative to DMSO control (fraction of DMSO control); higher = more viable, less nematicidal, active = 0.7 or less. An outline of the steps: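 Compound was pinned to 60 µM final (0.6% v/v DMSO) into 96-well wells, each holding about 25 M. hapla J2 in distilled water. Plates were sealed and shaken for 5 days at 20 °C and 200 rpm, then given 2 µL 1 M NaOH per well. Microscopic mobility scores were normalised to the mean of the plate's own DMSO wells, eight per plate, with two biological replicates averaged.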

The test system of test [2] is Caenorhabditis elegans dauer (daf-2(e1370)). Kind of test: proportion of mobile C. elegans dauer larvae relative to DMSO control (fraction of DMSO control); higher = more viable, less nematicidal, active = 0.63 or less; extreme values may be limits of the assay. The procedure, abridged:
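Synchronized C. elegans larvae were kept for 48 h at 25 °C on MYOB plates seeded with E. coli OP50 to induce dauer formation, and roughly 20 dauers were transferred into each well of a 96-well plate containing liquid NGM. Compound was pinned in to a final concentration of 60 µM with 0.6% v/v DMSO, and the sealed plates were shaken at 200 rpm for 5 days at 20 °C. The fraction of mobile worms was scored under a dissection microscope against DMSO-only wells and averaged across two biological replicates.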

The test system of test [3] is Ditylenchus dipsaci. Kind of test: proportion of mobile D. dipsaci (mixed stage) relative to DMSO control (fraction of DMSO control); higher = more viable, less nematicidal, active = 0.86 or less; extreme values may be limits of the assay. An outline of the steps: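 Mobility values are relative to DMSO controls and are averages of two biological replicates. For each well of a 96-well plate, about 20 D. dipsaci worms, grown on pea plants in Gamborg B-5 agar and funnel-extracted into water, were dispensed in distilled water. Plates received pinned compound at 60 µM final with 0.6% v/v DMSO and were sealed and shaken at 200 rpm for 5 days at 20 °C before 2 µL 1 M NaOH was added and mobile worms were scored by microscope.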

Take `Clc1ccc(-c2noc(-c3ccccc3Cl)n2)cc1`: in test [1], the “proportion of mobile M. hapla J2” value was 0.927. For the same compound, in test [2], the “proportion of mobile C. elegans dauer larvae” value is 1. Besides, the “proportion of mobile D. dipsaci” value in test [3] is 1.
For `Cc1cccc(OCc2nc(-c3ccccc3Cl)no2)c1`, in test [1], the “proportion of mobile M. hapla J2” value was 1.08. Further, the “proportion of mobile C. elegans dauer larvae” value in test [2] was 1. Besides, the “proportion of mobile D. dipsaci” value in test [3] was 1.
Regarding `COc1ccc(-c2nnc(SCC(=O)Nc3ccc(C(C)C)cc3)o2)cc1`, in test [1], the “proportion of mobile M. hapla J2” value is 0.967. Also, the “proportion of mobile C. elegans dauer larvae” value in test [2] was 1. Besides, the “proportion of mobile D. dipsaci” value in test [3] is 1.
For `O=C(CSc1nnc(-c2cccc3ccccc23)o1)c1ccc(F)cc1`, the “proportion of mobile M. hapla J2” value in test [1] is 0.912. In addition, in test [2], the “proportion of mobile C. elegans dauer larvae” value is 1. In addition, the “proportion of mobile D. dipsaci” value in test [3] is 1.
On to `Cc1ccc(SCc2nc(-c3ccccc3)no2)cc1`, for which the “proportion of mobile M. hapla J2” value in test [1] is 1.14. Besides, the “proportion of mobile C. elegans dauer larvae” value in test [2] was 1. Moreover, the “proportion of mobile D. dipsaci” value in test [3] is 1.
Regarding `O=C(c1ccccc1-c1nc(-c2ccc(F)cc2)no1)N1CCCC1`, in test [1], the “proportion of mobile M. hapla J2” value is 1.06. For the same compound, the “proportion of mobile C. elegans dauer larvae” value in test [2] was 1. For the same compound, the “proportion of mobile D. dipsaci” value in test [3] is 1.
For `CC(Sc1nnc(-c2cccnc2)o1)C(=O)c1ccccc1` (stereo unspecified), the “proportion of mobile M. hapla J2” value in test [1] is 1.03. Besides, the “proportion of mobile C. elegans dauer larvae” value in test [2] was 1. Besides, the “proportion of mobile D. dipsaci” value in test [3] is 1.
As for `Cc1cc(C)cc(-c2nc(-c3ccc(Cl)cc3)no2)c1`, the “proportion of mobile M. hapla J2” value in test [1] is 0.938. In addition, the “proportion of mobile C. elegans dauer larvae” value in test [2] is 1. The “proportion of mobile D. dipsaci” value in test [3] was 1.
With `CCCOc1ccc(-c2nc(-c3ccncc3)no2)cc1`, the “proportion of mobile M. hapla J2” value in test [1] is 0.85. In addition, the “proportion of mobile C. elegans dauer larvae” value in test [2] is 0.5 (active). The “proportion of mobile D. dipsaci” value in test [3] was 1.
For `CC(=O)Nc1ccc(-c2nnc(SCc3ccccc3)o2)cc1`, in that order: 0.954, 1 and 1.
For `O=C(CSc1nnc(-c2ccco2)o1)c1ccc(Br)cc1`, the “proportion of mobile M. hapla J2” value in test [1] was 0.997. In test [2], the “proportion of mobile C. elegans dauer larvae” value is 1. In addition, the “proportion of mobile D. dipsaci” value in test [3] is 1.
Take `CCCOc1ccc(-c2ccc(-c3nc(-c4ccccn4)no3)cc2)cc1`: the “proportion of mobile M. hapla J2” value in test [1] was 0.969. Further, the “proportion of mobile C. elegans dauer larvae” value in test [2] was 1. Moreover, the “proportion of mobile D. dipsaci” value in test [3] is 1.
